# According to publication PMC5540273 (PLoS ONE, 2017):
# Several values for one entry are separate records, joined by “and”; a condition that tells them apart may be missing. Identical values can stand only once. Like-named read-outs stand apart in the source and are kept apart here.
# Columns and labels:
# DAPK1 = conditions: concentration: 1 μM, replicates: in singlicate, n = 1
# DAPK2 = conditions: concentration: 1 μM, replicates: in singlicate, n = 1
# DAPK3 = conditions: concentration: 1 μM, replicates: in singlicate, n = 1
# DCAMKL1 = test system: T1, DCAMKL1; conditions: concentration: 1 μM, replicates: in singlicate, n = 1
# T1 construct: gene DCLK1
# DCAMKL2 = test system: T2, DCAMKL2; conditions: concentration: 1 μM, replicates: in singlicate, n = 1
# T2 construct: gene DCLK2
# DCAMKL3 = test system: T3, DCAMKL3; conditions: concentration: 1 μM, replicates: in singlicate, n = 1
# T3 construct: gene DCLK3
# DDR1 = conditions: concentration: 1 μM, replicates: in singlicate, n = 1
# DDR2 = conditions: concentration: 1 μM, replicates: in singlicate, n = 1
# DLK = test system: T4, DLK; conditions: concentration: 1 μM, replicates: in singlicate, n = 1
# T4 construct: gene MAP3K12
# DMPK2 = test system: T5, DMPK2; conditions: concentration: 1 μM, replicates: in singlicate, n = 1
# T5 construct: gene CDC42BPG
# DMPK = conditions: concentration: 1 μM, replicates: in singlicate, n = 1
# DRAK1 = test system: T6, DRAK1; conditions: concentration: 1 μM, replicates: in singlicate, n = 1
# T6 construct: gene STK17A
# DRAK2 = test system: T7, DRAK2; conditions: concentration: 1 μM, replicates: in singlicate, n = 1
# T7 construct: gene STK17B
# DYRK1A = conditions: concentration: 1 μM, replicates: in singlicate, n = 1
# DYRK1B = conditions: concentration: 1 μM, replicates: in singlicate, n = 1
# DYRK2 = conditions: concentration: 1 μM, replicates: in singlicate, n = 1
# EGFR = conditions: concentration: 1 μM, replicates: in singlicate, n = 1
# EIF2AK1 = conditions: concentration: 1 μM, replicates: in singlicate, n = 1
# EPHA1 = conditions: concentration: 1 μM, replicates: in singlicate, n = 1
# EPHA2 = conditions: concentration: 1 μM, replicates: in singlicate; n = 1
# 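Further: KINOMEscan kinase panel screen.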
smiles,measurement,setting,value
COc1cc2ncn(-c3cc(OCc4sccc4Cl)c(C(N)=O)s3)c2cc1OC [GSK448459],%Inh,DAPK1,12%
same,%Inh,DAPK2,2%
same,%Inh,DAPK3,36%
same,%Inh,DCAMKL1,5%
same,%Inh,DCAMKL2,4%
same,%Inh,DCAMKL3,0%
same,%Inh,DDR1,0%
same,%Inh,DDR2,12%
same,%Inh,DLK,32%
same,%Inh,DMPK2,0%
same,%Inh,DMPK,0%
same,%Inh,DRAK1,0%
same,%Inh,DRAK2,0%
same,%Inh,DYRK1A,13%
same,%Inh,DYRK1B,0%
same,%Inh,DYRK2,26%
same,%Inh,EGFR,32%
same,%Inh,EIF2AK1,0%
same,%Inh,EPHA1,0%
same,%Inh,EPHA2,0%
Cc1cccc(-c2nc(Nc3ccc4ncsc4c3)c3ccccc3n2)n1 [GW867588],%Inh,DAPK1,0%
same,%Inh,DAPK2,0%
same,%Inh,DAPK3,23%
same,%Inh,DCAMKL1,0%
same,%Inh,DCAMKL2,7%
same,%Inh,DCAMKL3,0%
same,%Inh,DDR1,0%
same,%Inh,DDR2,35%
same,%Inh,DLK,0%
same,%Inh,DMPK2,9%
same,%Inh,DMPK,0%
same,%Inh,DRAK1,0%
same,%Inh,DRAK2,0%
same,%Inh,DYRK1A,3%
same,%Inh,DYRK1B,0%
same,%Inh,DYRK2,33%
same,%Inh,EGFR,2%
same,%Inh,EIF2AK1,0%
same,%Inh,EPHA1,0%
same,%Inh,EPHA2,0%
COc1ccc(Nc2ncc(C#N)c(Nc3ccccc3C(N)=O)n2)cc1N1CCN(C)CC1.Cl [GSK1558669],%Inh,DAPK1,97.8%
same,%Inh,DAPK2,98.5%
same,%Inh,DAPK3,99.2%
same,%Inh,DCAMKL1,97.4%
same,%Inh,DCAMKL2,100%
same,%Inh,DCAMKL3,99.6%
same,%Inh,DDR1,100%
same,%Inh,DDR2,94.2%
same,%Inh,DLK,97.8%
same,%Inh,DMPK2,89%
same,%Inh,DMPK,88%
same,%Inh,DRAK1,99.1%
same,%Inh,DRAK2,83%
same,%Inh,DYRK1A,99.8%
same,%Inh,DYRK1B,87%
same,%Inh,DYRK2,99.1%
same,%Inh,EGFR,92.7%
same,%Inh,EIF2AK1,48%
same,%Inh,EPHA1,92.9%
same,%Inh,EPHA2,80%
Cn1cc(-c2ccc3c(c2)CCN3C(=O)Cc2ccccc2Cl)c2c(N)ncnc21 [GSK2608885],%Inh,DAPK1,0%
same,%Inh,DAPK2,0%
same,%Inh,DAPK3,5%
same,%Inh,DCAMKL1,13%
same,%Inh,DCAMKL2,1%
same,%Inh,DCAMKL3,35%
same,%Inh,DDR1,100%
same,%Inh,DDR2,93.4%
same,%Inh,DLK,6%
same,%Inh,DMPK2,100%
same,%Inh,DMPK,0%
same,%Inh,DRAK1,0%
same,%Inh,DRAK2,0%
same,%Inh,DYRK1A,7%
same,%Inh,DYRK1B,12%
same,%Inh,DYRK2,29%
same,%Inh,EGFR,100%
same,%Inh,EIF2AK1,6%
same,%Inh,EPHA1,88%
same,%Inh,EPHA2,77%
O=c1cc(N2CCOCC2)nc2n(Cc3cccc(C(F)(F)F)c3)ccn12 [GSK2297543],%Inh,DAPK1,0%
same,%Inh,DAPK2,9%
same,%Inh,DAPK3,10%
same,%Inh,DCAMKL1,21%
same,%Inh,DCAMKL2,10%
same,%Inh,DCAMKL3,0%
same,%Inh,DDR1,0%
same,%Inh,DDR2,2%
same,%Inh,DLK,0%
same,%Inh,DMPK2,0%
same,%Inh,DMPK,9%
same,%Inh,DRAK1,0%
same,%Inh,DRAK2,0%
same,%Inh,DYRK1A,6%
same,%Inh,DYRK1B,0%
same,%Inh,DYRK2,5%
same,%Inh,EGFR,25%
same,%Inh,EIF2AK1,0%
same,%Inh,EPHA1,0%
same,%Inh,EPHA2,13%
COc1cc(Nc2nccc(N3CCC(NC(=O)c4cccc(NC(C)=O)c4)C3)n2)cc(OC)c1OC (centres unmarked) [GSK1379754],%Inh,DAPK1,0%
same,%Inh,DAPK2,8%
same,%Inh,DAPK3,19%
same,%Inh,DCAMKL1,8%
same,%Inh,DCAMKL2,21%
same,%Inh,DCAMKL3,0%
same,%Inh,DDR1,0%
same,%Inh,DDR2,4%
same,%Inh,DLK,62%
same,%Inh,DMPK2,0%
same,%Inh,DMPK,0%
same,%Inh,DRAK1,32%
same,%Inh,DRAK2,29%
same,%Inh,DYRK1A,17%
same,%Inh,DYRK1B,28%
same,%Inh,DYRK2,28%
same,%Inh,EGFR,0%
same,%Inh,EIF2AK1,0%
same,%Inh,EPHA1,11%
same,%Inh,EPHA2,0%
Cl.Cl.Cl.Fc1ccc(-c2ncn(C3CCNCC3)c2-c2ccnc(Nc3ccccc3)n2)cc1 [SB-238039],%Inh,DAPK1; 1 µM,0% and 24%
same,%Inh,DAPK2,0%
same,%Inh,DAPK3; 1 µM,18% and 0%
same,%Inh,DCAMKL1; 1 µM,18% and 12%
same,%Inh,DCAMKL2; 1 µM,22% and 33%
same,%Inh,DCAMKL3; 1 µM,8% and 75%
same,%Inh,DDR1; 1 µM,87% and 84%
same,%Inh,DDR2; 1 µM,87% and 63%
same,%Inh,DLK; 1 µM,29% and 7%
same,%Inh,DMPK2; 1 µM,99.9% and 99.8%
same,%Inh,DMPK,28%
same,%Inh,DRAK1; 1 µM,9% and 3%
same,%Inh,DRAK2; 1 µM,18% and 6%
same,%Inh,DYRK1A,0%
same,%Inh,DYRK1B; 1 µM,6% and 7%
same,%Inh,DYRK2; 1 µM,11% and 0%
same,%Inh,EGFR; 1 µM,90.1% and 72%
same,%Inh,EIF2AK1; 1 µM,0% and 1%
same,%Inh,EPHA1,0%
same,%Inh,EPHA2,0%
COCCNC(=O)c1ccc(-c2cc(C(=O)NC3CC3)cc(F)c2C)cc1 [GW868318],%Inh,DAPK1,10%
same,%Inh,DAPK2,0%
same,%Inh,DAPK3,28%
same,%Inh,DCAMKL1,12%
same,%Inh,DCAMKL2,19%
same,%Inh,DCAMKL3,13%
same,%Inh,DDR1,21%
same,%Inh,DDR2,21%
same,%Inh,DLK,6%
same,%Inh,DMPK2,0%
same,%Inh,DMPK,20%
same,%Inh,DRAK1,13%
same,%Inh,DRAK2,0%
same,%Inh,DYRK1A,9%
same,%Inh,DYRK1B,21%
same,%Inh,DYRK2,28%
same,%Inh,EGFR,21%
same,%Inh,EIF2AK1,22%
same,%Inh,EPHA1,29%
same,%Inh,EPHA2,7%
NCCNS(=O)(=O)c1ccc(-c2ccnc3[nH]ccc23)cc1 [GSK977617],%Inh,DAPK1; 1 µM,94% and 90.7%
same,%Inh,DAPK2; 1 µM,91.4% and 86%
same,%Inh,DAPK3; 1 µM,98.5% and 97.6%
same,%Inh,DCAMKL1; 1 µM,50% and 52%
same,%Inh,DCAMKL2; 1 µM,34% and 28%
same,%Inh,DCAMKL3; 1 µM,58% and 39%
same,%Inh,DDR1,0%
same,%Inh,DDR2; 1 µM,12% and 8%
same,%Inh,DLK; 1 µM,48% and 40%
same,%Inh,DMPK2; 1 µM,78% and 71%
same,%Inh,DMPK; 1 µM,98.6% and 96.7%
same,%Inh,DRAK1; 1 µM,98.5% and 96.6%
same,%Inh,DRAK2; 1 µM,77% and 60%
same,%Inh,DYRK1A; 1 µM,89% and 84%
same,%Inh,DYRK1B; 1 µM,85% and 61%
same,%Inh,DYRK2; 1 µM,86% and 72%
same,%Inh,EGFR; 1 µM,22% and 15%
same,%Inh,EIF2AK1; 1 µM,11% and 0%
same,%Inh,EPHA1; 1 µM,54% and 38%
same,%Inh,EPHA2,0%
Cn1ccc2ncnc(Oc3ccc(NC(=O)Nc4ccncc4)c(Cl)c3)c21,%Inh,DAPK1,0%
same,%Inh,DAPK2,0%
same,%Inh,DAPK3,0%
same,%Inh,DCAMKL1,13%
same,%Inh,DCAMKL2,0%
same,%Inh,DCAMKL3,0%
same,%Inh,DDR1,35%
same,%Inh,DDR2,34%
same,%Inh,DLK,0%
same,%Inh,DMPK2,0%
same,%Inh,DMPK,0%
same,%Inh,DRAK1,0%
same,%Inh,DRAK2,0%
same,%Inh,DYRK1A,0%
same,%Inh,DYRK1B,21%
same,%Inh,DYRK2,0%
same,%Inh,EGFR,0%
same,%Inh,EIF2AK1,0%
same,%Inh,EPHA1,0%
same,%Inh,EPHA2,0%
